Screening results deposited in PubChem by several laboratories.
In the library only some 3.4% were active in any assay of this set; here they are far more common.
MEKK2 mut-MEK5 = signal of MEK5 binding to mutant human MEKK2 PB1 domain; bead flow cytometry, Alexa488-MEK5 binding to MEKK2 mutant; percent response, % at 10 µM; actives 0.35% (n = 290,000); in the data active means percent response above about 24%, passing the limit was not always enough
ANO1 activ = mouse TMEM16A channel activation, primary screen. actives 0.3% (n = 340,000). Q8BHY3. B-score at 10 µM. HEK293 TMEM16A/YFP-H148Q/I152L, iodide quench fluorescence; active compounds read low;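 active means fluorescence-ratio B-score plate-corrected deviation score at least 3 library SD below zero, with starting fluorescence score within 5 deviations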;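 further: channel opened by trigger with iodide after compound preincubation; score built on the fluorescence ratio of max minus min over baseline; more negative score means more quench and so TMEM16A activation or potentiation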
MEKK2wt PB1 HTS = raises or lowers MEK5 binding to wildtype human MEKK2 PB1 domain. actives 1.1% (n = 290,000). Q9Y2U5. binding response (% of control), % at 10 µM. bead flow cytometry, Alexa488-MEK5 binding to MEKK2 WT; actives lie on both sides; in the data active means binding response below about 67% or above about 130%
NTR1 ag = agonists of human neurotensin receptor NTR1; P30989; AID 493036; NTR1-U2OS beta-arrestin-GFP spot imaging, agonist mode; actives 0.17% (n = 330,000); activation, % at 20 µM;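 active means activation at or above 40% of the spot to cytoplasm intensity ratio, with at least 20 cells analyzed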;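 further: 0% = DMSO without peptide and 100% = 100 nM NTR1 peptide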
MEKK3 PB1 HTS = modulators (inhibitors or enhancers) of MEK5 binding to human MEKK3 PB1 domain | Q99759 | bead-based flow cytometry, Alexa488-MEK5 binding to MEKK3; actives lie on both sides; 0 = blocked by unlabeled MEK5, 100 = vehicle | binding response (% of control), % at 10 µM | actives 1.4% (n = 290,000);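 active means binding response more than 3 SD above or below the average of its plate-row segment, actives on both sides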;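 further: Alexa488 bead fluorescence after subtracting the streptavidin-only scavenger bead signal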
Target sequence (Q99759 whole entry, looked up, the tested form may be a part): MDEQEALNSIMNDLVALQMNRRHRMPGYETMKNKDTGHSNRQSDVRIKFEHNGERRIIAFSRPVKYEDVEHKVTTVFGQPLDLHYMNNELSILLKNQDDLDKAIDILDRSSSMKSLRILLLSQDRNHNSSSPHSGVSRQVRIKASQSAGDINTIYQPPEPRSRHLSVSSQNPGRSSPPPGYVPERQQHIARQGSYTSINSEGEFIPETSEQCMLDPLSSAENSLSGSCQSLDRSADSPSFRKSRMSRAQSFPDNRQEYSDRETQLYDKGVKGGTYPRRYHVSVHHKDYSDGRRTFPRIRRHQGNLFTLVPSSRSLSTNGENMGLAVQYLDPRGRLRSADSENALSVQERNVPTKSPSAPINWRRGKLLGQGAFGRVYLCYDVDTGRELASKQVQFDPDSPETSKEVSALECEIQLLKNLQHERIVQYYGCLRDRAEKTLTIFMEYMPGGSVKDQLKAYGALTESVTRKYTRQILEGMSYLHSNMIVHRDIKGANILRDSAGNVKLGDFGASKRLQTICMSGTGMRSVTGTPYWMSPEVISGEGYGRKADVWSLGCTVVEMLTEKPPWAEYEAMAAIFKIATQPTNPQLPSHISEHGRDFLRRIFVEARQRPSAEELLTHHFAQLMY
TMEM16A inh = blocks the mouse calcium-activated chloride channel TMEM16A | Q8BHY3 | HEK293 TMEM16A/YFP iodide influx fluorescence, ionomycin | normalized B-score (activity score, 25-100; higher = stronger inhibition) at 10 µM | actives 1.2% (n = 310,000) | AID 588511;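 active means ratio plate-corrected score three or more library SD toward inhibition, starting fluorescence score within five deviations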;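 further: score derived from kinetic fluorescence span divided by baseline fluorescence per well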
TMEM16A reconf = reconfirmed blocker of mouse TMEM16A calcium-activated chloride channel. shares compounds with TMEM16A inh. inhibition, % at 10 µM. AID 652189. actives 39% (n = 2,300). HEK293 TMEM16A/YFP-H148Q, iodide quench fluorescence; ionomycin added to raise cell calcium;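 active means mean duplicate percent inhibition, scaled so buffer wells are 0 and the reference blocker 100, over three buffer SD above buffer mean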
TMEM16A Ca cntr = alters calcium mobilization in TMEM16A HEK293 cells, counter-screen | TMEM16A/YFP HEK293, Fluo4 calcium mobilization | shares compounds with TMEM16A inh | AID 652231 | calcium response (% of ionomycin), % at 10 µM | actives 2% (n = 2,300);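 active means duplicate-averaged calcium signal over 20% of the ionomycin maximum, relative to buffer baseline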;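 further: each well's signal is peak minus trough fluorescence divided by its pre-addition baseline; 0% = buffer wells and 100% = ionomycin wells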
YFP-HEK293 quench = counter-screen for TMEM16A inhibitors: effect in parental YFP-HEK293 cells; YFP ratio F(max-min)/F0 at 10 µM; 2,300 tested, under 10 active; shares compounds with TMEM16A inh; iodide YFP quench, ionomycin;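 active means yellow fluorescent protein signal ratio exceeding the buffer control mean by over 5 SD of those controls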;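 further: ratio is mean of duplicate wells from kinetic YFP trace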
ClC-1 rat inh = rat ClC-1 inhibition, TMEM16A specificity screen. 2,300 tested, under 10 active. shares compounds with TMEM16A inh. CHO ClC-1-YFP, iodide influx fluorescence quench; iodide control reads 0, buffer control 100. ratio percent, % at 10 µM;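 active means duplicate-mean ratio percent above the mean of iodide-only control wells, which defines zero, plus 5 of their SD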;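 further: higher percent means stronger block of ClC-1 iodide influx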
Starred values were filed as active, the others as inactive; i = inactive; . = no result shown.

SMILES	MEKK2 mut-MEK5	ANO1 activ	MEKK2wt PB1 HTS	NTR1 ag	MEKK3 PB1 HTS	TMEM16A inh	TMEM16A reconf	TMEM16A Ca cntr	YFP-HEK293 quench	ClC-1 rat inh
Cc1ccc(-n2c(C)nn(CC3CC3)c2=O)cc1	-3.0	i	97.0	1.7	97.0	i	.	.	.	.
CC(=Nc1ccc(O)cc1)c1sc2ccccc2c1O	5.0	i	107.0	2.1	110.0	i	.	.	.	.
OCC[C@@H]1C[C@H](O)[C@@H](O)[C@]2(CCc3ccccc3O2)O1	-5.0	i	92.0	1.8	99.0	25*	i	i	-1.15	-3.0
c1ccc2c(Nc3ccc(N4CCOCC4)cc3)nc(N3CCOCC3)nc2c1	3.0	i	105.0	1.4	101.0	i	.	.	.	.
O=S(=O)(c1ccc(-c2ccccn2)s1)N1CCC2(CC1)OCCO2	-1.0	i	100.0	-0.3	105.0	i	.	.	.	.
C(=C\c1ccccc1)/CN1CCN(c2ncnc3c2oc2ccccc23)CC1	2.0	i	102.0	11.7	98.0	100*	33.5%*	i	-1.04	-21.5
Cc1c(C(=O)N2CCOCC2)c(S(=O)(=O)Nc2ccccc2)c(C)n1C	-1.0	i	103.0	0.8	99.0	i	.	.	.	.
CC(C)(C)C1=Nn2c(nnc2-c2ccccn2)SC1	-9.0	i	95.0	5.6	96.0	i	i	i	-1.22	-15.0
CCSC1=NCCN1S(=O)(=O)c1ccc(Cl)cc1	-12.0	i	100.0	-1.5	109.0	i	.	.	.	.
NS(=O)(=O)c1ccc(NC(=O)c2ccc(S(=O)(=O)N3CCc4ccccc43)cc2)cc1	-2.0	i	105.0	2.3	102.0	i	.	.	.	.
Cc1ccc(-c2csc(NC(=O)c3ccc(Br)cc3)c2C(=O)O)cc1	1.0	i	99.0	2.7	102.0	100*	28.5%*	i	-1.17	0.5
COc1ccc(NC(=O)CSc2nc(N)c(NC(=O)c3cccs3)c(=O)[nH]2)cc1	0.0	i	102.0	3.9	102.0	i	.	.	.	.
CCOCCCNc1nc2c(C)cccn2c(=O)c1/C=C1\SC(=S)N(CC(C)C)C1=O	.	i	.	-0.5	.	i	i	i	-0.0855	44.0
COc1ccc2c(c1)cc(C(=O)N/N=C/c1c(O)c(C(=O)O)cc3ccccc13)n2C	0.0	i	103.0	1.2	106.0	i	i	i	-1.41	-20.5
COc1ccc(-n2c(=S)[nH]c3cc(C(=O)Nc4ccc(C)c(F)c4)ccc3c2=O)c(OC)c1	8.0	i	103.0	1.9	104.0	i	.	.	.	.
COC(=O)c1ccc(COC(=O)c2cccn2C)o1	3.0	i	105.0	0.4	104.0	i	.	.	.	.
Cc1ccnc(NS(=O)(=O)c2ccc(NC(=O)Cc3cccs3)cc2)n1	-2.0	i	94.0	-2.2	102.0	i	.	.	.	.
Cc1cccc(NC(=O)/C(C#N)=C\c2cccnc2)c1	3.0	i	100.0	2.5	100.0	25*	27.5%*	i	-0.978	-12.0
Cc1sc2nc(CSC(C)C(=O)Nc3ccc(C#N)cc3)[nH]c(=O)c2c1C (stereo unspecified)	.	i	.	-0.1	.	25*	i	23.0%*	-1.05	-2.5
